Measurements reported in PubChem BioAssay (NCATS).
Results filed as inconclusive are left out. Values without a mark were called inactive. Calls follow the shape of the dose curve; as a rule, active = well fitted inhibition curve with a large enough effect; inconclusive = small, poorly fitted or top-dose-only effect; inactive = no such curve, though single readings can be large or run the other way.

What follows are molecules tested against Rap guanine nucleotide exchange factor 3 (Homo sapiens) (UniProt O95398) (assay: Counterscreen qHTS for antagonist of cAMP-regulated guanine nucleotide exchange factor 3 (EPAC1) (AID 1645888; also: % of control where 0% means no effect)). Conditions: Rap1B-BODIPY-GDP nucleotide exchange, fluorescence; series mostly up to 154 µM; activity change, negative = inhibition: at the top concentration.
Sequence of Rap guanine nucleotide exchange factor 3 (Homo sapiens) (O95398 whole entry, looked up): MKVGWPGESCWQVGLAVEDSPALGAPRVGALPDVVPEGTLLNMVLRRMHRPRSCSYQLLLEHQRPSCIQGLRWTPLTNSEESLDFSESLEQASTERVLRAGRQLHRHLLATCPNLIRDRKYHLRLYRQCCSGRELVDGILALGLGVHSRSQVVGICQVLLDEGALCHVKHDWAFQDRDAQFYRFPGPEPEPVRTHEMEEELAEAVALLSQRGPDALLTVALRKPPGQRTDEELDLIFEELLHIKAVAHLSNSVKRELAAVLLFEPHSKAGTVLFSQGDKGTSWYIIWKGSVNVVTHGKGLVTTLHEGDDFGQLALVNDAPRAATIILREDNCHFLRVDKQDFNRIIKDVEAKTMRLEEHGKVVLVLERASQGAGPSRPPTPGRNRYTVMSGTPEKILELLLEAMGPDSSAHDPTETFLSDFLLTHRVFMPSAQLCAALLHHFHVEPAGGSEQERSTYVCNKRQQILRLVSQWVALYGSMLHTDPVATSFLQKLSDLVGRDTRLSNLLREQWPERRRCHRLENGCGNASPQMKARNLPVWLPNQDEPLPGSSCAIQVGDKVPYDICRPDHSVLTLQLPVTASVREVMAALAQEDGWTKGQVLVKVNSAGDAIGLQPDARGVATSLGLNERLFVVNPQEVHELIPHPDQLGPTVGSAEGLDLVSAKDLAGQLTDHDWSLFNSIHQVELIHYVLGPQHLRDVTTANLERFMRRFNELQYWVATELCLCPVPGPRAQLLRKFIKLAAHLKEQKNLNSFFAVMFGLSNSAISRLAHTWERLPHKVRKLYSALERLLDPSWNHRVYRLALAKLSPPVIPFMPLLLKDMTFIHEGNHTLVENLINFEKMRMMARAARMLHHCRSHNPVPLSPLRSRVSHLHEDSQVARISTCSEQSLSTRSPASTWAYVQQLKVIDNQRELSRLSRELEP
Text: Assay Provider (PI): Xiaodong Cheng Ph.D. The University of Texas Medical Branch, […], TX MLPCN Grant: NS066510 In multi-cellular eukaryotic organisms, the effects of cAMP are transduced by two ubiquitously-expressed intracellular cAMP receptors, the classic protein kinase A/cAMP-dependent protein kinase (PKA/cAPK) and the more recently discovered exchange protein directly activated by cAMP/cAMP-regulated guanine nucleotide exchange factor (EPAC/cAMP-GEF). Both PKA and EPAC are ubiquitously expressed in all tissues, and an increase in intracellular cAMP levels will lead to the activation of both PKA and EPAC. Therefore, careful dissections of the individual role and relative contribution of EPAC and PKA within the overall cAMP signaling in various model systems are critical for further elucidating the mechanism of cAMP signaling. To date no EPAC-specific antagonists and agonist, as well as isoform-specific agonists have been reported, and developing EPAC-specific pharmacological probes to determine the physiological functions that EPAC play in the overall cAMP-mediated signaling remains a major challenge within the research field. Furthermore, identified regulators of EPAC may lead to new mechanism-based therapeutic strategies specifically targeting the EPAC / cAMP-signaling components as EPAC has been implicated to play important roles in major human pathological conditions such as diabetes, heart disease, and cancer. This qHTS will be used to screen the Molecular Libraries Small Molecule Repository (MLSMR) as a concentration-titration series using the NCGC unique quantitative screening (qHTS) platform to find activators for EPAC1. In addition, this assay will also be used as a counterscreen for the EPAC2 qHTS. This fluorescent based assay is developed and validated for EPAC1 that measures exchange using EPAC effector Rap1 complex with BODIPY-GDP, a GDP analog with a tethered fluorophores. Activators are identified by monitoring the change in fluorescence signal as the exchanged free BODIPY-GDP has a reduced fluorescence compared to Rap1-bound BODIPY-GDP. Increase in signal (activation) is the desired outcome for the EPAC1 agonist while no activity in this assay is desired for the EPAC2 agonist counterscreen. Reference: [1] de Rooij, J., Zwartkruis, F. J., Verheijen, M. H., Cool, R. H., Nijman, S. M., Wittinghofer, A., and Bos, J.L. (1998) Nature 396, 474-477. Kawasaki, H., Springett, G. M., Mochizuki, N., Toki, S., Nakaya, M., Matsuda, M., Housman, D. E., and Graybiel, A. M. (1998) Science 282, 2275-2279.
EPAC1 Counterscreen PROTOCOL TABLE SEQUENCE No. (e.g., 1, 2, 3, etc.); […] (e.g., Cells, Incubation, Reagent, etc.); VALUE and DESCRIPTION. 1. Reagent. 3 uL. [1x] 250 nM Rap1B-BODIPY-GDP, and 50 uM GDP. 2a. Compound. 23 nL. Control 6,572 uM cAMP (working concentration). 2b, 2c. Compound. 23 nL. Control activator and inhibitor; 234 - 30,000 uM cAMP and 16.4 - 10,000 uM. 2d. Compound. 46 nL. MLSMR follow-up library; 0.64 - 10,000 uM. 3. Time. 15 sec, 1000rpm. Centrifuge. 4. Time. 5 min. Incubation at room temperature. 5. Detector. Fluorescence. (Read 1), Ex/Em = 480 nm / 540 nm. 6. Time. 30 min. Incubation at room temperature. 7. Detector. Fluorescence. (Read 2), Ex/Em = 480 nm/ 540 nm. 8. Reagent. 1uL. Dispense either [4x] 10 uM cAMP or buffer. 9. Time. 15 sec, 1000 rpm. Centrifuge. 10. Time. 5 min. Incubation at room temperature. 11. Detector. Fluorescence. (Read 3), Ex/Em = 480 nm / 540 nm. 12. Time. 30 min. Incubation at room temperature. 13. Detector. Fluorescence. (Read 4), Ex/Em = 480 nm / 540 nm. NOTES (numbers refer to Sequence numbers above; values are from representative experiments) 1. Medium-binding black solid-bottom Greiner plates (789176-F). Dispense 3 uL of [1x] 250 nM Rap1B-BODIPY-GDP, and 50 uM GDP into columns 1 to 48. 2a. Control compound cAMP (6,572 uM, column 3, rows 1 to 32) single pin-transferred for a [final] of 50 uM. 2b. […]

SMILES | activity change, negative = inhibition
Cc1nc2c(C(=O)NCCc3ccc(Cl)cc3)c[nH]n2c(=O)c1Cc1ccccc1F | -14.9%
CCCN1CCN(c2ncnc3sc(C(=O)Nc4ccc(OC(F)(F)F)cc4)c(C)c23)CC1 | -4.96%
CCc1ccccc1NC1c2ccccc2C(=O)N1Cc1ccco1 (stereo not given) | -4.2% [at 30.8 µM]
CC1=NOC(=O)/C1=C\c1ccc(-c2ccc(Br)cc2)o1 | -10.2% [at 30.8 µM]
Cc1ccc(NS(=O)(=O)c2cccs2)cc1S(=O)(=O)N1CCCCCC1 | -9.98%
O=C(COc1ccc(Cl)cc1Cl)c1ccc[nH]1 | -17.9% [at 30.8 µM]
COc1cc(NS(=O)(=O)c2cc3[nH]c(=O)c(=O)[nH]c3cc2C)cc(OC)c1OC | -5.07% [at 30.8 µM]
COc1ccccc1NC(=O)c1ccccc1NS(=O)(=O)c1cccs1 | 9.31%
O=C(CSc1ncnc2[nH]ncc12)Nc1cccc(Oc2ccccc2)c1 | -9.96% [at 30.8 µM]
COC(=O)c1cccc(F)c1C(=O)c1cccc2ccccc12 | -6.13%
O=C(O)CN1C(=O)/C(=C\c2cc(Br)ccc2OCc2ccc(Cl)cc2)SC1=S | -0.121%
CCOC(=O)Nc1ccccc1C(=O)Nc1cc(C)cc(C)c1 | -23.4%
CCCC[C@@H]1C=C(C(=O)O)[C@H](c2ccc(Cl)c(Cl)c2)N1S(=O)(=O)c1ccc(C)cc1 | 1%
CC(C)C[C@H](NC(=O)C1(c2ccccc2)CCN(C(=O)OC(C)(C)C)CC1)C(=O)N1CCC[C@H]1C(=O)O | -16.6%
COc1ccc(C(=O)/C=C/c2ccccc2)c(OC)c1 | -1.15%
COc1ccc(C(=O)N(Cc2ccco2)Cc2ccc(C)o2)cc1 | 65.2%
Cc1cccc(NC(=O)c2ccc(-n3cncn3)c([N+](=O)[O-])c2)c1 | -21.4% [at 30.8 µM]
COc1cccc(N2CCN(CC(=O)NC(=O)NCc3ccco3)CC2)c1 | 5.86%
Nc1nnc(CC(=O)N/N=C/c2cc([N+](=O)[O-])cc(Br)c2O)s1 | 4.34%
CCN1CCc2c(sc(-n3cccc3)c2C(C)NC(=O)Nc2ccc(C(=O)OC)cc2)C1 (stereo not given) | 12.4%

SMILES | activity change, negative = inhibition
CN(C)c1ccccc1-c1cc(NC=O)c2ncc(-c3cccc(C(F)(F)F)c3)n2c1 | -15.8%
CCOc1ccccc1NC(=O)C1CCN(c2nc(-c3ccc(OC)cc3)no2)CC1 | -14.4% [at 30.8 µM]
CCN(CC)c1nc2ccccc2nc1C(C#N)C(=O)NCCc1ccccc1 (stereo not given) | 17.9%
Cc1ccc(C)c(-c2ccc(=O)n(Cc3ccc(F)cc3Cl)n2)c1 | -7.63%
COc1ccc(CCn2c(=N)c(C(=O)NC3CCCCC3)cc3c(=O)n4ccccc4nc32)cc1 | 13.9%
COc1ccc(-c2ccc(C(=O)NCCN3CCOCC3)c3occc23)c(C)c1 | 5.91%
Cc1ccc(C(=O)Nc2cccc(-c3ccc(N4CCOCC4)nn3)c2)cc1C | -7.91%
O=[N+]([O-])CC(c1ccccc1)c1c[nH]c2ccccc12 (stereo not given) | -6.26%
CCOc1cc(-c2ccc(OC(=O)c3ccc(OC)cc3)c(OC)c2)cc(=O)c2c(C)oc(C)c12 | -14.9%
Cc1ccc(C(=O)N2CCN(c3ccccc3)CC2)cc1S(=O)(=O)N1CCOCC1 | 5.67%
O=C1CSC(c2ccc(Cl)c(Cl)c2)N1c1nccs1 (stereo not given) | 12.8%
CCOC(=O)c1c(C)[nH]c(C(=O)OCC(=O)Nc2sccc2C(N)=O)c1C | 0.412%
CCOC(=O)c1ccccc1NC(=O)COC(=O)C(Cc1c[nH]c2ccccc12)NC(C)=O (stereo not given) | 2.05%
Cc1ccc(NC(=O)Cn2nnc(-c3nc(-c4ccncc4)no3)c2N)c(C)c1 | -2.46%
COc1ccc(Cn2c(-c3ccc(C)cc3)nc3c(c(=O)c4ccccc4n3C)c2=O)cc1 | -16.2% [at 30.8 µM]
Oc1ccc(-c2nc(-c3ccc(O)c(O)c3)cs2)cc1 | 5.41%
Cc1nn(C)c(C)c1N1C(=O)c2cccc3c(N)ccc(c23)C1=O | 353% [at 30.8 µM]
N=C1SC(c2ccccc2)C(=O)N1c1ncc(Cc2ccccc2Cl)s1 (stereo not given) | 11.6%
COc1ccccc1N(CC(=O)Nc1cc(C)on1)S(=O)(=O)c1ccc(Cl)cc1 | -8.9% [at 30.8 µM]
CCOc1nc(-c2ccccc2Cl)nc2ccccc12 | -11.6%
